Drawing on the supplement of paper PMC7366291, this text covers glomerular separation and glomerular width for 39 compounds.

Where a name gives a salt, the structure may show the parent alone. ± gives the standard deviation or the standard deviation of the averaged measurements.

The first assay relates to Danio rerio Tg(wt1b:EGFP) embryo, pronephros. In words: glomerular separation, fold change vs DMSO control; higher = glomeruli further apart (abnormal). The conditions noted are these: 25 µM; exposure: 24-48 hpf. In short, it runs like this: (§1)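 From 24 to 48 hpf, at 28.5°C, dechorionated Tg(wt1b:EGFP) zebrafish embryos sat in HEPES-buffered E3 with 0.003% PTU carrying 25 μM compound and 0.5% DMSO. Their pronephroi were imaged dorsally in 96-well plates filled with agarose, using 470 nm light and 10 z-slices. A Fiji macro measured distances and angles between 16 reference points that were set manually on maximum projections, and any value more than 2 SD from its feature mean was excluded. Features are expressed as fold change relative to the mean of DMSO-treated embryos imaged on the same day.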
As for `CCOC(=O)C1=C(C)NC(C)=C(C(=O)OC)C1c1cccc([N+](=O)[O-])c1` (stereo not drawn) [Nitrendipine], the glomerular separation was determined as 5.49 ± 1.

Take `CC(=O)N(CC(O)CO)c1c(I)c(C(=O)NCC(O)CO)c(I)c(C(=O)NCC(O)CO)c1I` (stereo not drawn) [Iohexol]: the glomerular separation stood at 1.06 ± 0.38.

Compound `CCN1CCN(C(=O)N[C@@H](C(=O)N[C@@H]2C(=O)N3C(C(=O)O)=C(CSc4nnnn4C)CS[C@H]23)c2ccc(O)cc2)C(=O)C1=O` [Cefoperazone dihydrate] yielded a glomerular separation of 1.2 ± 0.23.

For `CCN(CC)CCNC(=O)c1ccc(N)cc1` [Procainamide hydrochloride], the glomerular separation was 0.95 ± 0.48.

The compound `OC(CCN1CCCCC1)(c1ccccc1)C1CC2C=CC1C2` (stereo not drawn) [Biperiden hydrochloride] returned a glomerular separation of 1.06 ± 0.13.

`CC(=O)OCC(CCn1cnc2cnc(N)nc21)COC(C)=O` [Famciclovir] yielded a glomerular separation of 0.793 ± 0.23.

For the compound `CC(C)NCC(O)c1ccc2ccccc2c1` (stereo not drawn) [Pronethalol hydrochloride], the glomerular separation was found to be 0.915 ± 0.49.

The compound `Cc1cccc(C)c1OCC(C)N` (stereo not drawn) [Mexiletine hydrochloride] had a glomerular separation of 0.9 ± 0.27.

The compound `Cc1c(NC(=O)c2cccnc2)c(=O)n(-c2ccccc2)n1C` [Nifenazone] displayed a glomerular separation of 0.806 ± 0.28.

As to `C[C@]12CC[C@H]3C(=CCc4cc(O)ccc43)[C@@H]1CCC2=O` [Equilin], the glomerular separation was 1.59 ± 0.67.

For the compound `CC(=O)N[C@@H](CC(C)C)C(=O)O` [N-Acetyl-L-leucine], the glomerular separation turned out to be 1.02 ± 0.21.

`CC(=O)O[C@H]1C[C@@]2(C)[C@@H](C[C@@H](O)[C@H]3[C@@]4(C)CC[C@@H](O)[C@@H](C)[C@@H]4CC[C@@]32C)/C1=C(\CCC=C(C)C)C(=O)O` [Fusidic acid sodium salt] displayed a glomerular separation of 0.853 ± 0.16.

`Nc1ccc(S(N)(=O)=O)cc1` [Sulfanilamide] gave a glomerular separation of 0.646 ± 0.14.

For `C[C@]12CCC(=O)C=C1C=C[C@@H]1[C@@H]2CC[C@@]2(C)[C@H]1CC[C@@]21CCC(=O)O1` [Canrenone], the glomerular separation was 1.24 ± 0.51.

On to `O=S(=O)(O)c1cc(O)ccc1O` [Ethamsylate], for which the glomerular separation worked out at 1.12 ± 0.45.

`Nc1cc(N2CCCCC2)nc(N)[n+]1[O-]` [Minoxidil] yielded a glomerular separation of 0.953 ± 0.24.

Consider `CSc1ccc2c(c1)N(CCC1CCCCN1C)c1ccccc1S2` (stereo not drawn) [Thioridazine hydrochloride], for which the glomerular separation came out at 1.12 ± 0.33.

`CC(C)n1c(/C=C/C(O)CC(O)CC(=O)O)c(-c2ccc(F)cc2)c2ccccc21` (stereo not drawn) [Fluvastatin sodium salt] yielded a glomerular separation of 4.31 ± 1.6.

Compound `Nc1nc(N)c2nc(-c3ccccc3)c(N)nc2n1` [Triamterene] displayed a glomerular separation of 1.02 ± 0.42.

As to `COC(=O)[C@@H]1[C@H]2C[C@H]3c4[nH]c5ccccc5c4CCN3C[C@@H]2CC[C@@H]1O` [Yohimbine hydrochloride], the glomerular separation is 1.24 ± 0.41.

Compound `C[C@]12CC[C@@H]3c4ccc(OS(=O)(=O)O)cc4CC[C@H]3[C@@H]1CCC2=O` [Estropipate] yielded a glomerular separation of 1.27 ± 0.59.

Compound `CC(=C(CCO)SSCC1CCCO1)N(C=O)Cc1cnc(C)nc1N` (stereo in doubt) [Fursultiamine Hydrochloride] returned a glomerular separation of 1.06 ± 0.24.

Take `C(=C\c1ccccc1)/CN1CCN(C(c2ccccc2)c2ccccc2)CC1` [Cinnarizine]: the glomerular separation came out at 1.15 ± 0.31.

`CCN[C@H]1CN(CCCOC)S(=O)(=O)c2sc(S(N)(=O)=O)cc21` [Brinzolamide] had a glomerular separation of 1.47 ± 0.71.

The compound `N=C(N)NCc1cccc(I)c1` [Iobenguane sulfate] had a glomerular separation of 0.901 ± 0.19.

`CO/N=C(\C(=O)N[C@@H]1C(=O)N2C(C(=O)O)=C(COC(C)=O)CS[C@H]12)c1csc(N)n1` [Cefotaxime sodium salt] gave a glomerular separation of 0.857 ± 0.26.

`CC(=O)NC[C@H]1CN(c2ccc(N3CCOCC3)c(F)c2)C(=O)O1` [Linezolid]: the glomerular separation was 0.987 ± 0.23.

The compound `O=C(CCCN1CC=C(n2c(=O)[nH]c3ccccc32)CC1)c1ccc(F)cc1` [Droperidol] showed a glomerular separation of 1.38 ± 0.42.

Take `NC(Cc1cc(I)c(Oc2cc(I)c(O)c(I)c2)c(I)c1)C(=O)O` (stereo not drawn) [Thyroxine (L)]: the glomerular separation was determined as 1.12 ± 0.3.

On to `Nc1nc(O)c2ncn(CCC(CO)CO)c2n1` [Penciclovir], for which the glomerular separation came out at 0.817 ± 0.31.

Turning to `O=C1NCC2(CCN(CCc3ccccc3)CC2)O1` [Fenspiride hydrochloride], the glomerular separation was 1.24 ± 0.7.

`Cc1c(N)c(=O)n(-c2ccccc2)n1C` [Ampyrone] displayed a glomerular separation of 0.975 ± 0.3.

`CC1=C(/C=C/C(C)=C/C=C/C(C)=C\C(=O)O)C(C)(C)CCC1` [Isotretinoin] returned a glomerular separation of 4.83 ± 2.1.

Consider `CS(=O)(=O)OCCCCOS(C)(=O)=O` [Busulfan], for which the glomerular separation is 0.771 ± 0.21.

Consider `COc1ccnc(C[S+]([O-])c2nc3cc(OC(F)F)ccc3[nH]2)c1OC` (stereo not drawn) [Pantoprazole sodium], for which the glomerular separation was found to be 1.04 ± 0.33.

`O=C(NC(Cc1cc(=O)[nH]c2ccccc12)C(=O)O)c1ccc(Cl)cc1` (stereo not drawn) [Rebamipide] yielded a glomerular separation of 0.748 ± 0.25.

As for `CC(C)C(=O)Nc1ccc([N+](=O)[O-])c(C(F)(F)F)c1` [Flutamide], the glomerular separation came out at 1.54 ± 1.1.

In turn, `CC(CNC1CCCCC1)OC(=O)c1ccccc1` (stereo not drawn) [Hexylcaine hydrochloride] showed a glomerular separation of 0.859 ± 0.46.

For the compound `CNCCC(Oc1ccccc1OC)c1ccccc1` (stereo not drawn) [Nisoxetine hydrochloride], the glomerular separation is 0.972 ± 0.43.

A further assay shares this test system. In words: glomerular width (mean of left and right), fold change vs DMSO control; higher = wider glomerulus. The conditions noted are these: 25 µM; exposure: 24-48 hpf. The method, boiled down: as §1
As to `CCOC(=O)C1=C(C)NC(C)=C(C(=O)OC)C1c1cccc([N+](=O)[O-])c1` (stereo not drawn) [Nitrendipine], the glomerular width turned out to be 0.6357 ± 0.0031.

Consider `CC(=O)N(CC(O)CO)c1c(I)c(C(=O)NCC(O)CO)c(I)c(C(=O)NCC(O)CO)c1I` (stereo not drawn) [Iohexol], for which the glomerular width was 0.963 ± 0.072.

`CCN1CCN(C(=O)N[C@@H](C(=O)N[C@@H]2C(=O)N3C(C(=O)O)=C(CSc4nnnn4C)CS[C@H]23)c2ccc(O)cc2)C(=O)C1=O` [Cefoperazone dihydrate] registered a glomerular width of 1.01 ± 0.086.

In turn, `CCN(CC)CCNC(=O)c1ccc(N)cc1` [Procainamide hydrochloride] registered a glomerular width of 1.11 ± 0.027.

As to `OC(CCN1CCCCC1)(c1ccccc1)C1CC2C=CC1C2` (stereo not drawn) [Biperiden hydrochloride], the glomerular width came out at 1.02 ± 0.047.

Compound `CC(=O)OCC(CCn1cnc2cnc(N)nc21)COC(C)=O` [Famciclovir] had a glomerular width of 1.06 ± 0.048.

On to `CC(C)NCC(O)c1ccc2ccccc2c1` (stereo not drawn) [Pronethalol hydrochloride], for which the glomerular width came to 0.96 ± 0.036.

`Cc1cccc(C)c1OCC(C)N` (stereo not drawn) [Mexiletine hydrochloride] had a glomerular width of 0.98 ± 0.033.

Consider `Cc1c(NC(=O)c2cccnc2)c(=O)n(-c2ccccc2)n1C` [Nifenazone], for which the glomerular width was 1.03 ± 0.014.

The compound `C[C@]12CC[C@H]3C(=CCc4cc(O)ccc43)[C@@H]1CCC2=O` [Equilin] came in with a glomerular width of 0.988 ± 0.038.

Consider `CC(=O)N[C@@H](CC(C)C)C(=O)O` [N-Acetyl-L-leucine], for which the glomerular width turned out to be 1.075 ± 0.0078.

With `CC(=O)O[C@H]1C[C@@]2(C)[C@@H](C[C@@H](O)[C@H]3[C@@]4(C)CC[C@@H](O)[C@@H](C)[C@@H]4CC[C@@]32C)/C1=C(\CCC=C(C)C)C(=O)O` [Fusidic acid sodium salt], the glomerular width is 1.06 ± 0.025.

In turn, `Nc1ccc(S(N)(=O)=O)cc1` [Sulfanilamide] gave a glomerular width of 1 ± 0.063.

Regarding `C[C@]12CCC(=O)C=C1C=C[C@@H]1[C@@H]2CC[C@@]2(C)[C@H]1CC[C@@]21CCC(=O)O1` [Canrenone], the glomerular width was 0.798 ± 0.02.

Compound `O=S(=O)(O)c1cc(O)ccc1O` [Ethamsylate] showed a glomerular width of 0.89 ± 0.079.

`Nc1cc(N2CCCCC2)nc(N)[n+]1[O-]` [Minoxidil] displayed a glomerular width of 1.05 ± 0.053.

Compound `CSc1ccc2c(c1)N(CCC1CCCCN1C)c1ccccc1S2` (stereo not drawn) [Thioridazine hydrochloride] had a glomerular width of 1.03 ± 0.047.

The compound `CC(C)n1c(/C=C/C(O)CC(O)CC(=O)O)c(-c2ccc(F)cc2)c2ccccc21` (stereo not drawn) [Fluvastatin sodium salt] returned a glomerular width of 0.609 ± 0.057.

`Nc1nc(N)c2nc(-c3ccccc3)c(N)nc2n1` [Triamterene]: the glomerular width turned out to be 0.902 ± 0.0063.

The compound `COC(=O)[C@@H]1[C@H]2C[C@H]3c4[nH]c5ccccc5c4CCN3C[C@@H]2CC[C@@H]1O` [Yohimbine hydrochloride] showed a glomerular width of 1.08 ± 0.069.

`C[C@]12CC[C@@H]3c4ccc(OS(=O)(=O)O)cc4CC[C@H]3[C@@H]1CCC2=O` [Estropipate] came in with a glomerular width of 0.95203 ± 0.00068.

For the compound `CC(=C(CCO)SSCC1CCCO1)N(C=O)Cc1cnc(C)nc1N` (stereo in doubt) [Fursultiamine Hydrochloride], the glomerular width came out at 0.996 ± 0.027.

Compound `C(=C\c1ccccc1)/CN1CCN(C(c2ccccc2)c2ccccc2)CC1` [Cinnarizine] gave a glomerular width of 1.03 ± 0.024.

Turning to `CCN[C@H]1CN(CCCOC)S(=O)(=O)c2sc(S(N)(=O)=O)cc21` [Brinzolamide], the glomerular width came out at 1.053 ± 0.0011.

`N=C(N)NCc1cccc(I)c1` [Iobenguane sulfate] returned a glomerular width of 1.02 ± 0.015.

`CO/N=C(\C(=O)N[C@@H]1C(=O)N2C(C(=O)O)=C(COC(C)=O)CS[C@H]12)c1csc(N)n1` [Cefotaxime sodium salt]: the glomerular width was 0.957 ± 0.011.

Compound `CC(=O)NC[C@H]1CN(c2ccc(N3CCOCC3)c(F)c2)C(=O)O1` [Linezolid] registered a glomerular width of 1.02 ± 0.019.

For `O=C(CCCN1CC=C(n2c(=O)[nH]c3ccccc32)CC1)c1ccc(F)cc1` [Droperidol], the glomerular width worked out at 0.84901 ± 0.00078.

The compound `NC(Cc1cc(I)c(Oc2cc(I)c(O)c(I)c2)c(I)c1)C(=O)O` (stereo not drawn) [Thyroxine (L)] returned a glomerular width of 1.07 ± 0.046.

Compound `Nc1nc(O)c2ncn(CCC(CO)CO)c2n1` [Penciclovir] showed a glomerular width of 1.01 ± 0.019.

`O=C1NCC2(CCN(CCc3ccccc3)CC2)O1` [Fenspiride hydrochloride] came in with a glomerular width of 0.944 ± 0.024.

Compound `Cc1c(N)c(=O)n(-c2ccccc2)n1C` [Ampyrone] gave a glomerular width of 1.01 ± 0.031.

`CC1=C(/C=C/C(C)=C/C=C/C(C)=C\C(=O)O)C(C)(C)CCC1` [Isotretinoin] showed a glomerular width of 0.525 ± 0.021.

The compound `CS(=O)(=O)OCCCCOS(C)(=O)=O` [Busulfan] gave a glomerular width of 0.97453 ± 0.00036.

With `COc1ccnc(C[S+]([O-])c2nc3cc(OC(F)F)ccc3[nH]2)c1OC` (stereo not drawn) [Pantoprazole sodium], the glomerular width amounted to 1.042 ± 0.0056.

`O=C(NC(Cc1cc(=O)[nH]c2ccccc12)C(=O)O)c1ccc(Cl)cc1` (stereo not drawn) [Rebamipide] had a glomerular width of 0.942 ± 0.061.

`CC(C)C(=O)Nc1ccc([N+](=O)[O-])c(C(F)(F)F)c1` [Flutamide] registered a glomerular width of 1.12 ± 0.03.

Regarding `CC(CNC1CCCCC1)OC(=O)c1ccccc1` (stereo not drawn) [Hexylcaine hydrochloride], the glomerular width came out at 0.937 ± 0.014.

`CNCCC(Oc1ccccc1OC)c1ccccc1` (stereo not drawn) [Nisoxetine hydrochloride] gave a glomerular width of 0.94 ± 0.013.
